Hits are enriched below; roughly 10% of the tested compounds scored in any of these assays.
Pf growth 48h = Primary qHTS for delayed death inhibitors of the malarial parasite plastid, 48 hour incubation. P. falciparum luciferase growth in erythrocytes, 48 h. Potency, µM (series often up to 28.7 µM), without a hit: at the top dose activity change, negative = inhibition, hits mostly inhibitors. actives 5.9% (n = 310,000). AID 504832, 2011; active = well fitted inhibition curve with a large enough effect; inconclusive = small, poorly fitted or top-dose-only effect, or another doubt; inactive = no such curve, though single readings can be large or run the other way; also: % is scaled to controls: 0 for no effect and ±100 for the full control effect
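Here the parasites carry a stable luciferase gene and grow inside erythrocytes in Albumax-based RPMI medium with compound for one erythrocytic cycle. Activity is scored as loss of luminescent signal.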
NS1 inh = qHTS Assay for Inhibitors of Influenza NS1 Protein Function. Potency, µM (highest dose often 46.1 µM), for inactives: at the highest dose activity, positive = more growth. actives 0.4% (n = 270,000); also: actives are rising curves; nearly all actives have a fitted effect of over 50% in size
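Recovery from NS1-induced slow growth read by OD600 in budding yeast switched to galactose assay medium (pH 6.0, -URA) at 1:100 dilution. Compound 23 nl per well; the matching strain lacking NS1 serves as control.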
Pf growth 96h = Primary qHTS for delayed death inhibitors of the malarial parasite plastid, 96 hour incubation | Potency, µM (titrated, usually from 28.7 µM), for the others: top-dose activity change, negative = inhibition, hits mostly inhibitors | P. falciparum luciferase reporter growth, 96 h | actives 6.9% (n = 320,000) | AID 504834, 2011; active = well fitted inhibition curve with a large enough effect; inconclusive = small, poorly fitted or top-dose-only effect, or another doubt; inactive = no such curve, though single readings can be large or run the other way; also: % is scaled to controls: 0 for no effect and ±100 for the full control effect
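Plates of compound plus infected erythrocytes (2% hematocrit, 0.05% parasitemia final) incubate 96 hours, 37 C, 5% CO2. Detection reagent added; reduced luminescence from the parasites' luciferase reporter flags inhibition.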
SARS PLP yeast = qHTS of Yeast-based Assay for SARS-CoV PLP; Potency, µM (series often up to 32.9 µM), for the others: at the highest dose activity, positive = growth rescue, actives largely listed as activators; S. cerevisiae expressing SARS-CoV PLpro, growth rescue; AID 485353, 2010; actives 0.19% (n = 330,000); also: 0% is about no effect; nearly all actives have a fitted effect of over 55% in size
Starred values were filed as active, the others as inactive; ? = inconclusive; . = no result shown; [ ] = remark or other dose. Unless noted, calls follow the shape of the full dose curve. Potency is read from the fitted curve at half-maximal effect.

SMILES	Pf growth 48h	NS1 inh	Pf growth 96h	SARS PLP yeast
COCCCNC(=S)N1CCN(c2ccc([N+](=O)[O-])cc2)CC1	6.6µM*	8%	-26%	12%
O=C(COc1cccc(C(F)(F)F)c1)NCC(c1ccco1)N1CCCC1 (stereo not drawn)	.	.	.	3%
CN1CCN(c2ccc(S(=O)(=O)N3CCCCC3)cc2NC(=O)CSCc2ccccc2)CC1	?	1%	?	-1%
COc1ccc(OC)c(/C=C2\SC(N3CCCCC3)=NC2=O)c1	-24%	-7%	3%	-2%
Cc1ccc(NC(=O)c2cnccn2)c(C)c1	74%	-8%	241%	-5%
Cc1ccc(OCC(=O)Oc2ccc(C)c(C)c2)cc1	14%	1%	?	-8%
CCCCc1ccc(C2C3=C(CC(C)(C)CC3=O)NC3=C2C(=O)c2ccccc23)cc1 (stereo not drawn)	13µM*	?	?	13%
COc1ccc(/C=N/n2c(N)c(S(=O)(=O)c3cccs3)c3nc4ccccc4nc32)cc1OC	2.9µM*	5%	.	2%
CCOc1ccc2[nH]c3c(N4CCc5ccccc5C4)ncnc3c2c1	?	-5%	13µM*	-5%
Cc1cccc(OCCCCCN2CCOCC2)c1C	-2%	-13%	?	-1%
O=C(CCC1CCCN(C(=O)COc2ccccc2)C1)N1CCN(c2ccccn2)CC1 (stereo not drawn)	10µM*	-1%	0%	-2%
O=C(NCC(=O)N1CCN(c2ccccc2O)CC1)c1ccc(Br)o1	-5%	.	-16%	3%
N#CCCN(C(=O)COC(=O)c1cc2ccccc2oc1=O)c1ccccc1	9%	.	10%	2%
COc1ccc2c(CC(=O)Nc3ccc(OC)c(NS(=O)(=O)c4ccc(F)cc4)c3)coc2c1	?	5%	15µM*	-1%
Cc1cccc(NC2=C(Cl)C(=O)OC2OC(C)C)c1 (stereo not drawn)	2%	.	0%	-4%
Cc1cc(C)c(C)c(S(=O)(=O)NCc2ccc(C(=O)N3CCN(C)CC3)cc2)c1C	-42%	15%	?	13%
C=C[C@@H]1c2c(F)cccc2N(S(=O)(=O)c2ccc(C)cc2)[C@H](c2ccc(C(=O)OC)cc2)C1(C#N)C#N	4.1µM*	.	12µM*	6%
O=C(N/N=C/c1cccc(O)c1)c1ccc(COc2cccc3cccnc23)cc1	-16%	.	?	1%
COc1ccc(CNC(=O)CCCn2nc(C)c3c(C)n(-c4ccccc4)nc3c2=O)cc1	-11%	-1%	39%	1%
CCOC(=O)[C@H]1[C@H]2COc3ccc(Cl)cc3[C@@H]2N2C(=O)CN(Cc3ccc(Cl)cc3)C(=O)[C@@]12C	15µM*	.	?	-5%
CC(O)CNC12CC3CC(CC(C3)C1)C2 (stereo not drawn)	?	.	?	-2%
CSCCn1c(C(C)(C)C)cc(C(=O)O)c1C	-5%	-1%	8.3µM*	0%
CC12CCC(C(=O)NC(c3ccccc3)c3ccccc3)(OC1=O)C2(C)C (stereo not drawn)	.	-2%	13µM*	4%
Cn1c(=O)[nH]c(=O)c2c1nc(N1CCc3ccccc3C1)n2CCSc1nc2ccccc2s1	5.2µM*	-15%	57%	8%
CC(C)N=C(N)/N=C(\N)Nc1ccc(Cl)cc1	2.9µM*	.	0.36µM*	.
SMILES	Pf growth 48h	NS1 inh	Pf growth 96h	SARS PLP yeast
c1cncc(-c2nc(NCc3ccc4c(c3)OCO4)c3ccccc3n2)c1	13µM*	-6%	10µM*	-3%
CN(C)Cc1c(C(=O)N/N=C/CCc2ccccc2)nnn1-c1nonc1N	9%	4%	3%	1%
Cc1cc(C(=O)COC(=O)c2ccc(N)c([N+](=O)[O-])c2)c(C)n1-c1ccc2c(c1)OCO2	13µM*	19%	4.7µM*	6%
COCCNc1nnc(SCC(=O)c2c[nH]c3ccccc23)s1	8.3µM*	12%	?	-4%
COc1ccc(C2=NOC(Cn3nc(C(=O)NCc4ccco4)cc3-c3ccccc3)C2)cc1 (stereo not drawn)	13µM*	.	10µM*	-23%
CN1CCC(=O)N(CCOc2ccccc2)CC1	-1%	4%	-12%	-6%
Oc1ccc2ccccc2c1CN(Cc1c(O)ccc2ccccc12)C1CCCCC1	.	-13%	.	.
O=C1NCCCC1C(=O)N1CCN(C(=O)C2CCCNC2=O)CC1 (stereo not drawn)	12µM*	14%	-22%	4%
Cc1cc(C)cc(N(CC(=O)N2CCCCCC2)S(C)(=O)=O)c1	13%	?	6%	5%
CCOc1cccc(C(=O)N2CCCCC2c2cccnc2)c1 (stereo not drawn)	9.3µM*	3%	53%	3%
CCN(CC)S(=O)(=O)c1ccc(N/N=C/c2ccccc2OCC(=O)O)c([N+](=O)[O-])c1	10µM*	.	1.7µM*	1%
CC1(C)CC(C(CCN(Cc2ccccc2)C(=O)c2ccco2)c2ccc(F)cc2)CCO1 (stereo not drawn)	12µM*	0%	1.5µM*	-33%
Cc1ccccc1CN1CCN(CCCc2ccccc2)C(CCO)C1 (stereo not drawn)	?	11%	4%	-9%
O=C(CSc1nc(C2CC2)nc2sc3c(c12)CCCC3)NCc1ccco1	27%	1%	16%	1%
Cc1ccccc1NC(=O)Cc1nc(COC(=O)CCNS(=O)(=O)c2ccccc2)cs1	10µM*	.	?	1%
COc1ccc(S(=O)(=O)N2CCCCCC2)cc1C(=O)NCc1ccccc1Cl	5.9µM*	.	8.3µM*	2%
COc1ccc(Nc2nnc(SCC3CCCCO3)s2)cc1 (stereo not drawn)	3.7µM*	-6%	13µM*	-5%
CN(Cc1ccccc1)Cc1ccccc1	-12%	.	-6%	.
O=C(C1=C(O)C(=O)N(CC2CCCO2)C1c1ccccc1F)c1ccco1 (stereo not drawn)	16%	5%	210%	-1%
CC1(C)CC(C)(c2ccc(O)cc2O)N(c2ccc3ccccc3c2)C(=S)N1 (stereo not drawn)	?	23%	?	19%
CCCN1C(=O)/C(=C\c2ccncc2)SC1=Nc1ccccc1	12µM*	-28%	?	-5%
O=C(NNC(=O)C12CC3CC(CC(C3)C1)C2)c1csc(N2CCOCC2)n1	?	.	13µM*	2%

Compound activity (PubChem BioAssay)
